In the library only some 3.6% were active in any assay of this set; here they are far more common.
Nrf2 ARE act – Nrf2 pathway activation; AREc32 ARE-luciferase reporter (MCF7-derived line), luminescence, 24 h; Potency, µM (series often up to 46.1 µM), without a hit: at the top dose activation, usual class: activators; 0.31% of 410,000 active; note: % of control where 0% means no effect; nearly all actives have a fitted effect of over 65% in size
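AREc32 cells carrying an ARE-driven firefly luciferase reporter were seeded at 1000 cells/well in OPTI-MEM with 5% FBS, then exposed to compound for 24 hr at 37 deg C. Luminescence was read with Steady-Glo after 30 min at RT.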
HepG2 viability – HepG2 cytotoxicity, counter-screen for TGF-b inhibitors; HepG2 CAGA-GFP viability, ATP luminescence, 18 h; Potency, µM (top dose mostly 46.1 µM), for inactives: at the highest dose activity change, negative = cytotoxicity, most hits filed as cytotoxic; AID 588856; 0.76% of 410,000 active
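HepG2 CAGA-GFP cells (1000/well, DMEM with 1% FBS) received compound, then TGF-beta at 500 pg/mL final, and were incubated 18 hours at 37 degrees C. Viability was read by CellTiter-Glo luminescence. Media-only wells were set as complete cell-killing and DMSO as no toxicity.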
Nrf2 block – inhibitors of Nrf2 signaling. A549 ARE-Fluc reporter, luciferase luminescence, 18-24 h. Potency, µM (doses to about 46 µM), inactives show at the top dose activity change, negative = inhibition, most hits filed as inhibitors. 2.1% of 360,000 active. AID 504444; note: % is set by controls: 0 for no effect and ±100 for the full control effect; nearly all actives have a fitted effect of over 60% in size
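Quantitative HTS in A549 cells stably bearing an antioxidant response element-firefly luciferase construct. Inhibition of Nrf2-driven transcription was scored by luminescence after 18-24 h of compound exposure at 37 °C.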
A549 viability – counter-screen for Nrf2 inhibitors: cytotoxicity in A549 cells; A549 ARE-Fluc cells, CellTiter-Fluor viability, 18-24 h; Potency, µM (highest dose often 46 µM), without a hit: at the top dose activity change, negative = cytotoxicity, hits mostly inhibitors; 0.16% of 390,000 active; note: % is set by controls: 0 for no effect and ±100 for the full control effect
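A549 ARE_Fluc cells in 5% FBS OPTI-MEM were exposed to compounds in concentration-response for 18-24 h at 37 deg C. Viability was read by CellTiter-Fluor fluorescence (Ex 405/Em 525) after 30 min, before the luciferase read.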
TGFb inhibitor – inhibitors of TGF-b signaling; 1.2% of 410,000 active; HepG2 CAGA-GFP TGF-b/SMAD3 reporter, GFP fluorescence, 18 h; TGF-beta stimulated, 500 pg/mL final; Potency, µM (titrated, usually from 46.1 µM), for inactives: at the top dose activity, negative = inhibition, most hits filed as inhibitors; note: % is set by controls: 0 for no effect and ±100 for the full control effect; nearly all actives have a fitted effect of over 65% in size
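HEPG2 CAGA-GFP reporter cells (1000/well, DMEM with 1% FBS) received compounds, then recombinant TGF-beta at 500 pg/mL final for 18 hours at 37 degrees C. Per-cell GFP summed per well was normalised to unstimulated and stimulated DMSO controls before curve fitting.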
An asterisk follows results filed as active; ? = inconclusive; · = not tested or not shown; [ ] = dose if it differs, or a comment. Calls come from the whole dose curve; as a rule, active = well fitted curve in the direction sought with a large enough effect; inconclusive = small, poorly fitted or top-dose-only effect, or another doubt; inactive = no such curve, though single readings can be large; an effect the other way counts as inactive or inconclusive. Potency is the fitted concentration of half-maximal effect.

SMILES | Nrf2 ARE act | HepG2 viability | Nrf2 block | A549 viability | TGFb inhibitor
Cc1ccc(NS(=O)(=O)c2cc(Br)cc3c2N(C(=O)C2CC2)CC3)cc1C | -0.4% | -17.0% | · | -18.8% | ?
O=Nc1c(-c2c(O)[nH]c3cc(Br)ccc23)[nH]c2ccccc12 | -2.2% | 7.94µM* | 10.3µM* | 20.6µM* | 8.91µM*
COc1ccc(Sc2nc(-c3ccccc3)ncc2C(=O)O)cc1 | -0.8% | -9.9% | -18.7% | 0.9% | -7.1%
CCC(C)OC(=O)c1cc(C)nc2c(Br)cc(Br)cc12 (centres undefined) | -0.4% | 0.1% | -9.3% | -0.7% | -7.7%
O=C(Nc1ccc(N2CCOCC2)cc1)Nc1ccc(Cl)c(Cl)c1 | 0.2% | -41.2% | · | -29.8% | -28.3%
O=C(O)CP(=O)(O)O | -0.2% | -4.4% | 0.7% | 4.0% | -0.9%
Cc1ccc(C)c(/C=N/NC(=S)NCCc2ccccc2)c1 | 0.0% | -21.8% | -3.0% | 14.7% | -9.1%
Cc1cccc2cc3c(N)c(C(=O)Nc4ccc(N5CCOCC5)cc4)sc3nc12 | 0.3% | -16.2% | 23.1µM* | -17.9% | 0.9%
CCOc1ccc(S(=O)(=O)N2CCN(C(=O)COc3ccc(Br)cc3)CC2)cc1 | 4.0% | -18.3% | 16.4µM* | ? | ?
C[C@H](CO)N1C[C@H](C)[C@@H](CN(C)C(=O)Nc2ccc(C(F)(F)F)cc2)Oc2c(NC(=O)NC3CCCCC3)cccc2C1=O | -1.3% | -32.2% | ? | ? | ?
N/C(=N\OC(=O)c1cccs1)c1ccccc1 | 10µM* | -6.9% | ? | 5.5% | -20.0%
CC(=O)OC(C(=O)NC1CCCCC1)c1ccccc1F (centres undefined) | 1.5% | -9.9% | -2.0% | 6.6% | 2.8%
COc1ccccc1NC(=O)COc1ccccc1 | 11.2µM* | -18.1% | ? | 5.2% | -4.8%
COc1ccc(C(=O)C2CCCN(Cc3ccc(NC(C)=O)cc3)C2)cc1OC (centres undefined) | -0.2% | 0.0% | -0.5% | 1.8% | 17.7%
CC(OC(=O)c1ccc(S(=O)(=O)N2CCCCC2)cc1)C(=O)Nc1ccc(C(N)=O)cc1 (centres undefined) | -0.2% | 7.7% | -0.3% | 0.0% | -0.7%
CCOC(=O)COc1ccc(S(=O)(=O)NC2CC2)cc1 | 0.3% | 15.8% | -10.6% | -0.9% | 5.8%
Cc1ccc(NC(=O)C(Cc2ccccc2)NS(=O)(=O)c2ccc3c(c2)oc(=O)n3C)c(Cl)c1 (centres undefined) | -0.2% | -18.1% | 21.9% | -5.7% | 5.0%
Cc1nn(C)c(C)c1CNC(=O)c1nn2c(c1Cl)NC(c1cccs1)CC2C(F)(F)F (centres undefined) | 3.0% | -15.9% | 16.4µM* | -11.6% | ?
O=C(c1cc2nc(C3CC3)cc(C(F)F)n2n1)N1CCOCC1 | 0.4% | 6.3% | · | -5.5% | 3.1%
COc1cccc(NC(=O)C2CCN(Cc3cnn(-c4ccccc4)c3-n3cccc3)CC2)c1 | 3.0% | -23.6% | ? | -25.0% | -0.2%
O=C(CSc1n[nH]c(-c2cccnc2)n1)Nc1ccc(Br)cc1 | 0.4% | -12.0% | 0.8% | 0.5% | -1.6%
C[C@@H]1[C@@H](Sc2ccccc2)CC(=O)O[C@@H]1c1ccc(-c2ccccc2)cc1 | ? | 11.2µM* | 18.4µM* | -7.7% | ?
CS(=O)(=O)c1sc2nc(-c3cccs3)cc(-c3ccccc3)c2c1N | 2.9% | -8.2% | -19.8% | -4.4% | -11.0%
Cc1[nH]nc2nc(SCC(=O)NCCC3=CCCCC3)n(-c3ccc(Br)cc3)c(=N)c12 | -2.4% | -137.4% | ? | -28.4% | 15.8µM*
COc1ccc(CNC(=O)c2ccc3ccccc3n2)cc1OC | 2.6% | -35.4% | 13µM* | -15.8% | ?
SMILES | Nrf2 ARE act | HepG2 viability | Nrf2 block | A549 viability | TGFb inhibitor
NNC(=O)CN1CCN(c2ncc(C(F)(F)F)cc2Cl)CC1 | 0.4% | 2.9% | -28.6% | -0.9% | 15.5%
Nc1c(Cl)ncnc1N/N=C/c1ccc2ccccc2n1 | ? | -19.7% | 13µM* | ? | 4.47µM*
CC(C)(C)N(Cc1ccccc1)C(=O)c1cccs1 | 0.2% | -18.1% | -2.3% | 2.4% | 7.1%
O=C(NCCn1cc(SCc2ccccc2)c2ccccc21)c1cccs1 | -0.2% | -30.0% | ? | -2.0% | ?
Cc1ccc(Sc2nnc(Cc3ccccc3)c3ccccc23)cc1 | ? | 17.8µM* | ? | -23.3% | 14.1µM*
CCOC(=O)c1cc(-c2ccccc2)sc1NC(=O)COC(=O)c1ccc(Cl)c(S(N)(=O)=O)c1 | 0.1% | -1.3% | 23.1µM* | ? | -2.1%
C[n+]1ccc(/C=C/c2ccc(F)cc2)c2ccccc21 | · | -41.6% | · | · | -2.5%
Cc1ccc(-c2noc(CSc3nnc(-c4ccncc4)n3-c3ccc(C)cc3)n2)cc1 | -0.7% | -15.9% | ? | -15.5% | 0.3%
CC(=O)N1c2ccc(S(=O)(=O)NCC3CCC(C(=O)Nc4ccc(F)cc4)CC3)cc2CC1C (centres undefined) | 3.4% | -25.2% | · | -10.3% | -0.5%
O=C(N/N=C(\c1ccccc1)c1ccccn1)c1cccc([N+](=O)[O-])c1 | 0.0% | -0.5% | 9.2µM* | -13.6% | ?
CCCCOc1ccc(S(=O)(=O)NC(=O)C2(C)CCN2C(=O)CCc2ccccc2)cc1 (centres undefined) | -0.1% | -35.6% | · | · | 1.6%
COc1ccccc1NC(=O)c1c(Nc2ccccc2F)sc(C(=O)Nc2cccc(Cl)c2)c1N | 2.0% | -36.2% | ? | ? | 15.8µM*
CC(C)c1ccc(C(=O)NCCCN2CCN(CCCNC(=O)c3ccc(C(C)C)cc3)CC2)cc1 | 0.5%[9.22 µM] | 17.8µM* | -15.2% | ? | 14.1µM*
O=C(CN(C1CCCCC1)S(=O)(=O)c1ccc(F)cc1)NCC1CCCO1 (centres undefined) | ? | 7.08µM* | -2.2% | ? | 4.47µM*
CC1CC(C)CN(C(=O)COC(=O)c2ccc[nH]c2=O)C1 (centres undefined) | -0.4% | -3.8% | -14.7% | -4.5% | -7.0%
COc1ccc(-c2cc(C(F)(F)F)c3c(N)c(C(=O)NCCSC)sc3n2)cc1 | 11.0%[9.22 µM] | -14.6% | ? | 15.7% | 17.8%
CC(=O)NNC(=S)NC(=O)C(c1ccccc1)c1ccccc1 | 0.2% | -0.7% | 16.4µM* | ? | -24.3%
COc1ccc(CCC(C)NCCc2ccc(Cl)cc2Cl)cc1 (centres undefined) | -4.9% | 15.8µM* | 5.8% | 1.2% | ?
Cn1c(=O)n(C)c2cc(NS(=O)(=O)c3ccc(Cl)cc3)c(NCc3ccccc3)cc21 | ? | -49.4% | ? | -8.6% | ?
Cc1ccc(NC(=O)c2ccc(-n3cncn3)c([N+](=O)[O-])c2)cc1F | -0.5% | -1.6% | -7.2% | -0.9% | -4.9%
Cc1cc(C)nc(OC(C(=O)O)C(OCCc2ccccc2)(c2ccccc2)c2ccccc2)n1 (centres undefined) | -0.5% | 0.9% | 13µM* | -14.5% | -22.4%
Cc1ccc(C(=O)NCCSc2ccc(Cl)cc2)cc1S(=O)(=O)Nc1ccccc1 | 2.8% | -35.0% | 14.6µM* | ? | ?
CCC(=O)OC1(C(C)=O)CCC2C3CCC4=CC(=O)CCC4(C)C3CCC21C (centres undefined) | 5.7% | 9.5% | 1.16µM* | 5.6% | -18.7%
CCC(CO)Oc1cc(NCc2cccc(OC)c2)c2ncn(C(C)C)c2c1 (centres undefined) | -3.6% | -30.3% | -5.4% | -6.3% | -3.9%
CCN(CC)C(=O)Oc1c(Cl)cc(Cl)c2cccnc12 | 3.7% | 1.4% | -0.1% | 0.4% | -5.9%

Screening data: PubChem BioAssay, National Center for Advancing Translational Sciences (NCATS)
